A number with no mark means an inactive call. Calls of active or inactive are those of the source. The rule behind the calls is not given here.
Target: L-lactate dehydrogenase (Plasmodium falciparum (isolate CDC / Honduras)) (UniProt Q27743)
Sequence (Q27743 whole entry, looked up): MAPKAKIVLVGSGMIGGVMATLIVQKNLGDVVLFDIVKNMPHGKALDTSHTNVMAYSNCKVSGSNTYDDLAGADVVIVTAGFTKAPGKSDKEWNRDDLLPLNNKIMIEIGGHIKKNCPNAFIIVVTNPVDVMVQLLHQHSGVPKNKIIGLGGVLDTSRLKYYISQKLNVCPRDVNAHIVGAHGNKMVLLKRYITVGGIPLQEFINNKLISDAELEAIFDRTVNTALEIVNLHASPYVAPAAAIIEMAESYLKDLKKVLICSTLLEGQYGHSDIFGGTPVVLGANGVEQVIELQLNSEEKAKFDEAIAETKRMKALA
Experiment: PfLDH activity inhibition – cell lysate, 3D7 strain, counter-screen for P. falciparum growth inhibition project (AID 2304);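 note: 0% = vehicle and 100% = reference inhibitor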
Conditions: P. falciparum 3D7 crude extract, LDH APAD/NBT absorbance; at 2 µM; active compounds read high
`O=C(Nc1cccc(CN2CCN(C(=O)c3cccc(Cl)c3)CC2)c1)c1ccco1` gave an inhibition of 2%. With `CC(=O)N[C@H](C(=O)Nc1ccc(-c2ccc(-c3nc4ccc(C(F)(F)F)cc4[nH]3)cc2)cc1)C(C)C` the inhibition was 7%. With `O=C(Cc1ccc(NC(=O)c2ccc(O)c(-c3ccc(Cl)c(Cl)c3)c2)cc1)NCCN1CCOCC1` the inhibition was 4%. In the case of `O=C(NCCCCN1CCC(c2ccc3c(c2O)CCCC3)CC1)c1ccc(-c2ccc(Cl)cc2)cc1`, the inhibition is reported as 1%. For `O=C(Nc1ccc(-c2cccc(-c3nc4ccccc4[nH]3)c2)cc1)N[C@@H]1C[C@H]1c1ccccc1`, the inhibition was -2%. In the case of `CCN(CC)CCCC(C)Nc1c2ccccc2nc2c1ccc1ccccc12` (centres undefined), the inhibition is reported as 3%. Work on `NC1CCN(Cc2ccc(-c3ccc(-c4nc5ccc(F)cc5[nH]4)s3)cc2)C1` (centres undefined) yielded an inhibition of 3%. Work on `Fc1cccc(C=NNc2ccnc3cc(Cl)ccc23)c1` yielded an inhibition of -7%. Molecule `Nc1cc(-c2ccc3c(N)nccc3c2)ccc1Cl` has an inhibition of -2%. `O=[N+]([O-])c1ccc(Oc2ccccc2CNCC2CCN(CC3CCCCC3)CC2)cc1` gave an inhibition of -2%. With `CCN(CCCN1CCCCC1)c1cc(C)nc(Nc2ccc(C)c(C)c2)n1` the inhibition was -3%. In the case of `CC(C)(C)c1ccc(CN2CCC(CNC(=O)c3cc(-c4ccccc4)nc4ccccc34)CC2)cc1`, the inhibition is reported as -1%. In the case of `CCCCCCCCNCC(O)c1cc(-c2ccc(Cl)cc2)nc2cc(C)ccc12` (centres undefined), the inhibition is reported as -2%.

Test system: not listed separately
Experiment: inhibition of 3D7 malaria parasite growth – strain 3D7 (AID 2306);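 note: 0% = DMSO wells and 100% = chloroquine plus artemisinin control wells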
Conditions: P. falciparum 3D7 erythrocytic growth, LDH absorbance, 72 h; at 2 µM; active compounds read high
For `CCN(CC)CCCNc1ncc2c(-c3ccc(NC(=O)Nc4cc(C(F)(F)F)ccc4F)cc3)nn(C)c2n1`, the growth inhibition was 99% (active). In the case of `CC(C)Cc1cn(-c2nc(C(=N)N)cs2)c2cc(Cl)ccc12`, the growth inhibition is reported as 100% (active). With `Oc1ccc2[nH]c(-c3cccs3)nc2c1CN1CCC(N2CCCC2)CC1` the growth inhibition was 100% (active). For `COc1ccc(N2CCN(c3nc(N)c4cc(OC)c(OC)cc4n3)CC2C)cc1` (centres undefined), the growth inhibition was 95% (active). In the case of `Oc1c(Cl)cc(-c2ccccc2)cc1CNC1CCCCC1`, the growth inhibition is reported as 97% (active). For `O=C(Nc1ccc(F)cc1)N1CCCN(c2ccnc3cc(Cl)ccc23)CC1`, the growth inhibition was 97% (active). For `Nc1cccc(CNCc2ccc(-c3cccc(-c4nc5ccccc5[nH]4)c3)cc2)c1`, the growth inhibition was 103% (active). For `Cc1nc(Nc2ccc(F)cc2)nc(N2CCc3ccccc3C2C)c1CO` (centres undefined), the growth inhibition was 101% (active). For `CNCCNC(=O)C1Cc2c([nH]c3c(C)cccc23)C(c2ccc(Cl)c(Cl)c2)N1` (centres undefined), the growth inhibition was 102% (active). With `CCCc1cc(NCc2ccncc2)nc(Nc2ccc(F)cc2)n1` the growth inhibition was 90% (active). With `CCCCCn1c(Sc2ccc(C#N)c([N+](=O)[O-])c2)nnc1-c1cc(OC)cc(OC)c1` the growth inhibition was 93% (active). In the case of `COc1cc(OC)c(NC(=O)COc2ccc(C)cc2)cc1Cl`, the growth inhibition is reported as 86% (active). With `c1ccc(-c2cc(NCCCCCCCCNc3cc(-c4ccccc4)nc4ccccc34)c3ccccc3n2)cc1` the growth inhibition was 101% (active). In the case of `Cn1nccc1C(=O)NCCNCc1ccc(-c2cccc(-c3nc4ccc(F)cc4[nH]3)c2)cc1`, the growth inhibition is reported as 102% (active). With `COc1cc(C=NNc2nc(Nc3ccccc3)nc(Nc3ccccc3)n2)ccc1OCc1ccccc1[N+](=O)[O-]` the growth inhibition was 98% (active). In the case of `O=C(/C=C/c1ccc(Cl)c(Cl)c1)NCCCCCN1CCC(c2cn[nH]c2-c2ccccc2)CC1`, the growth inhibition is reported as 85% (active). In the case of `CCOc1cc(C)ccc1C1CCN(CCCCNC(=O)c2ccc(-c3ccc(Cl)cn3)cc2)CC1`, the growth inhibition is reported as 94% (active). With `NC(=O)c1cccc(C(=O)Nc2ccc(-c3cccc(-c4nc5ccc(C(F)(F)F)cc5[nH]4)c3)cc2)c1` the growth inhibition was 100% (active). In the case of `COc1ccccc1CCNC(=O)c1cnc(N2CCN(c3ccncc3)CC2)c(Cl)c1`, the growth inhibition is reported as 98% (active). For `Cc1ccc(-n2c(Sc3ncnc4sccc34)nnc2N2CCCC2)cc1`, the growth inhibition was 99% (active). In the case of `Cc1cc(N2CCCCC2)nc2ccc(NC(=O)c3cncc(Br)c3)cc12`, the growth inhibition is reported as 101% (active). In the case of `Cn1nc(-c2cccc(CNCCc3cccs3)c2)c2cnc(NC3CCCC3)nc21`, the growth inhibition is reported as 97% (active). In the case of `COc1ccc2nccc([C@@H](O)CN3CCC(NCc4ccc5cccc(O)c5n4)CC3)c2c1`, the growth inhibition is reported as 93% (active). For `CCCNCc1ccc(-c2ccc(CN(CCOC)C(=O)c3nn(-c4ccccc4)nc3C)cc2)nc1`, the growth inhibition was 99% (active). For `CC(CN(C)C)C(=O)Nc1cccc(-c2ccc(-c3nc4ccc(C(F)(F)F)cc4[nH]3)cc2)c1` (centres undefined), the growth inhibition was 99% (active). In the case of `Cc1ccc(C)c(Sc2ccc(NC(=O)CN3CCN(C(=O)c4ccco4)CC3)cc2)c1`, the growth inhibition is reported as 96% (active).

Reference: PubChem BioAssay
